The list is not random: actives were taken first. Their share in the collection is about 6.2%.
RORg inh: inhibitors of mouse ROR gamma transcriptional activity; P51450; Drosophila S2 Gal4-RORgamma UAS-luciferase reporter, 20 h; Potency, µM (doses to about 53.6 µM), inactives show at the highest dose activity change, negative = inhibition, hits mostly inhibitors; 5.4% of 310,000 active; AID 2551; also: nearly all actives have a fitted effect of over 60% in size
Target sequence (P51450 whole entry, looked up, the tested form may be a part): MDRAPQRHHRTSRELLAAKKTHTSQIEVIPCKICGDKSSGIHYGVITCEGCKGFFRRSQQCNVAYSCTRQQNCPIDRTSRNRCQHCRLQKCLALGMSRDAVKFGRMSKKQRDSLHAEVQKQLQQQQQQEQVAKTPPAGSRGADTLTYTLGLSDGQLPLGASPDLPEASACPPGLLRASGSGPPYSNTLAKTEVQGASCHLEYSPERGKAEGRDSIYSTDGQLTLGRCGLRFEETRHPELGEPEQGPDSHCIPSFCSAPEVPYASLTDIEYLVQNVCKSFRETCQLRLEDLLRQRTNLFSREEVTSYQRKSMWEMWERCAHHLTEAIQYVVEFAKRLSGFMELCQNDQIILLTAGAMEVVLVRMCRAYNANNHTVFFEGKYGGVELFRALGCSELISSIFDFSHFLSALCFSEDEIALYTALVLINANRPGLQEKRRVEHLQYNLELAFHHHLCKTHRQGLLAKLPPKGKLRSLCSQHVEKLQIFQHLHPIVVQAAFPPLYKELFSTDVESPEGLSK
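Drosophila S2 cells stably expressing Gal4-DBD/mouse RORγ fusion under metallothionein promoter plus UAS-luciferase; compound 1 h, then 700 uM CuSO4 induction for 20 h at ambient temperature; inhibition read as reduced luminescence.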
Luc counter: Kinase-Glo luciferase inhibition (counter-screen) | Kinase-Glo luciferase, ATP luminescence, 8 min | Potency, µM (doses to about 38.3 µM), inactives show at the highest dose activity change, negative = inhibition, hits mostly inhibitors | 0.28% of 200,000 active; also: nearly all actives have a fitted effect of over 60% in size
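Recombinant Kinase-Glo luciferase, 10 uM ATP (linear range), luciferin; imidazole pH 7.2 / KCl / MgCl2 / Tween / BSA buffer; 8 min RT; luminescence.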
Gal4-VP16 FLuc: Gal4-VP16 reporter inhibition counter-screen; Potency, µM (top dose mostly 53.6 µM), inactives show top-dose activity, negative = inhibition, actives largely listed as inhibitors; Drosophila S2 Gal4-VP16 UAS-luciferase, luminescence, 20 h; 3.5% of 310,000 active;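 also: Gal4-VP16 expression switched on by copper sulfate through the metallothionein promoter; nearly all actives have a fitted effect of over 50% in size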
Active calls of the source: *; u = inconclusive; x = no result given; [ ] = dose if it differs, or a comment. Calls follow the shape of the dose curve; as a rule, active = well fitted curve in the direction sought with a large enough effect; inconclusive = small, poorly fitted or top-dose-only effect, or another doubt; inactive = no such curve, though single readings can be large; an effect the other way counts as inactive or inconclusive. % is scaled to controls: 0 for no effect and ±100 for the full control effect; potency is read from the fitted curve at half-maximal effect.

SMILES	RORg inh	Luc counter	Gal4-VP16 FLuc
COc1ccc(-n2cccc2C=O)cc1	-5%[10 µM]	4%	6%
O=C(CN1CCc2ccccc2C1)Nc1cccc(S(=O)(=O)N2CCCC2)c1	32%	9%	0%
COC(=O)C(N)CS (configuration not stated)	2%	0%	-4%
CCOc1ccc(NC(=S)NC(C)CCc2ccccc2)cc1 (configuration not stated)	2.5µM*	0%	7.1µM*
COc1ncc2nc(-c3ccccc3)c(=O)n(CCc3ccccc3)c2n1	13%	x	-4%
Cc1ccccc1C(=O)NC(=S)Nc1ncccn1	-17%	x	-11%
CC(C)C[C@H](NC(=O)c1nc[nH]c1C(=O)NCCCCCNC(=O)OC(C)(C)C)C(=O)OCc1ccccc1	13µM*	x	6.3µM*
O=C(NC(=S)N1CCCC1)c1cccc([N+](=O)[O-])c1	2µM*	x	0.71µM*
CCC(C)c1ccc(OCc2ccc(C(=O)O)o2)cc1 (configuration not stated)	14µM*	x	u
O=C1/C(=C\c2cc(Br)cc(Br)c2O)SC(=S)N1Cc1ccccc1	13µM*	x	u
S=C(NCc1ccccn1)Nc1cccc(Cl)c1	6.3µM*	2%	13µM*
CCc1nc(N2CCC(C)CC2)c2oc3ccccc3c2n1	11µM*	x	u
O=c1ccc2ccc(OS(=O)(=O)O)cc2o1	-4%	x	7%
C=CCN1CN(S(=O)(=O)c2cccc(Cl)c2)c2nc3ccccc3nc21	-16%	x	-25%
O=C(Cn1cnc(S(=O)(=O)N2CCCC2)c1)Nc1ccc(OC(F)(F)F)cc1	1%	x	1%
COc1cccc(NC(=O)Nc2cccs2)c1	6.3µM*	-8%	5µM*
O=C(CSc1nnnn1C1CCCC1)N1CCN(C(=O)c2ccco2)CC1	-39%	0%	0%
CCOc1ccccc1NC(=O)c1csc(C)c1C	-10%	x	7%
CO/N=C/c1c(-c2ccc(Cl)cc2)nc2cc(C)ccn12	8.9µM*	1%	6%
COc1cccc(/C=N\NC(C)=O)c1OC/C=C/c1ccccc1	8.9µM*	x	11µM*
CCCCNC(=O)COC(=O)c1ccc(N(C)C)cc1	3%	-2%	-6%
CC1CCCN(C(=O)COC(=O)c2ccc[nH]c2=O)C1 (configuration not stated)	-12%	-3%	6%
N#CC1=C(N)Oc2n[nH]c(-c3ccccc3)c2C12C(=O)Nc1ccccc12 (configuration not stated)	-11%	-1%	11%
O=C(CSCc1nc2ccccc2[nH]1)N1CCN(c2cccc(Cl)c2)CC1	11µM*	1%	u
S=C(NCc1cccc(Cl)c1)NC1CCCCC1	2.8µM*	-6%	14µM*
SMILES	RORg inh	Luc counter	Gal4-VP16 FLuc
CCOc1ccc(-n2c(-c3ccccc3)c[nH]c2=S)cc1	2µM*	x	5.6µM*
O=C(c1csnn1)N1CCC[C@@]2(CCN(Cc3cc(C(F)(F)F)cc(C(F)(F)F)c3)C2)C1	-1%	1%	4%
COc1ccc(C2/C=C\CN(CC3CCCCC3)C(Cc3ccccc3)C(=O)N2Cc2ccc(F)cc2)cc1 (configuration not stated)	15%	x	4%
O=C(NC(=S)NCCN1CCOCC1)c1ccc(Cl)cc1	u	4%	u
COc1cc(NC(=O)C2CC(c3ccccc3Cl)=NO2)cc(OC)c1OC (configuration not stated)	u	x	16µM*
c1ccc(-c2cn3c(n2)-c2ccccc2C3)cc1	10µM*	7.1µM*	u
Cc1cc2nc(Sc3c([N+](=O)[O-])nc(C)n3Cc3ccccc3)[nH]c2cc1C	13µM*	0%	8.9µM*
NS(=O)(=O)c1ccc(N/C=C\C(=O)c2ccc(F)cc2)cc1	37%	-5%	u
COc1ccccc1N1CCN(Cc2cc3c(cc2Br)OCCO3)CC1	2%	x	-8%
c1ccc(CSc2ncnc3c2cnn3-c2ccccc2)cc1	27%	1%	1%
O=Cc1cccc(Br)c1	1%	x	-7%
CN(c1ccccc1)c1nc(-n2ccnc2)nc(-n2ccnc2)n1	-12%	-3%	-4%
CCOC(=O)Cc1csc(NC(=S)NC(=O)CC(C)C)n1	11µM*	1%	u
CC(=O)N1CCc2cc(S(=O)(=O)NC(Cc3ccccc3)C(=O)NCCN3CCCCC3C)ccc21 (configuration not stated)	1%	10%	-6%
CC(C)Cc1ccc(CC(=O)O)cc1	-13%[10 µM]	x	-8%
O=C(NNC1=NCCC1)c1cccc(S(=O)(=O)N2CCOCC2)c1	u	1%	u
O=C(C(Sc1ccccc1)c1ccccc1)N1CCOCC1 (configuration not stated)	5%	1%	-3%
COc1ccc(/C=C/c2nc3ccccc3n2Cc2ccccc2OC)cc1	14µM*	-12%	-84%
CCOC(=O)CSc1nc(C(C)(C)C)cc(C(F)(F)F)c1C#N	5%	1%	-9%
Cc1cc(NCc2ccccn2)n2ncc(-c3ccc(Cl)cc3)c2n1	0.045µM*	x	0.63µM*
c1coc(-c2nnc(-c3cccs3)o2)c1	-2%	-6%	u
O=C(NCC1(N2CCOCC2)CCCCC1)c1ccc(Cl)c(S(=O)(=O)NCc2ccco2)c1	-2%	-2%	11%
Cc1c(Cl)cccc1NC(=S)N/N=C/c1ccccc1Cl	1µM*	x	4.5µM*
COCCn1c(SCC(=O)Nc2cccc(C)n2)nnc1-c1ccco1	15%	4%	3%
Cc1ccc(N2CCN(c3ccc(NCc4nc5ccccc5n4C)cc3)CC2)cc1	11µM*	-3%	-3%
SMILES	RORg inh	Luc counter	Gal4-VP16 FLuc
O=C(Nc1ccc(Cl)cc1)C1CCCN1C(=O)NCc1ccccc1 (configuration not stated)	25%	x	12%
COc1cc(/C=C/C(=O)NC(C)(C)C)ccc1OCc1ccccc1	u	-2%	-3%
N#CCCN(Cc1ccccc1)C(=O)Nc1ccccc1	17%	x	-1%
CC[n+]1c(C)cc(C)n1-c1ccccc1	8%	2%	-9%
CCn1c(CNC(=O)Cc2ccc(OC)cc2)n[nH]c1=S	-3%	1%	-13%[10 µM]
O=C(CCCn1c(=S)[nH]c2ccsc2c1=O)NC1CCCCC1	20µM*	x	u
COc1cc([N+](=O)[O-])cc(/C=C2/SC(=S)N(Cc3ccccc3)C2=O)c1O	u	x	5µM*
CCOC(=O)C1(Cc2cccc(OC)c2)CCCN(Cc2nccn2CC)C1 (configuration not stated)	3.5µM*	5%	u
Clc1ccc(-c2c[n+](Cc3cccc(Cl)c3)c3n2CCC3)cc1	u	4%	-9%
CCCCNC(=S)NNC(=O)c1ccncc1	u	-2%	-3%
O=C(Nc1ccon1)Nc1ccccc1C(F)(F)F	21%	x	-1%
CC(/C=N/n1c(-c2cccnc2)n[nH]c1=S)=C\c1ccco1	-38%	x	-8%
Cc1ccccc1-c1nc(CS(=O)(=O)CC(=O)NCc2ccco2)c(C)o1	0%	x	16%
Cc1cc2nc(N3C(=O)CNC3=S)sc2cc1C	1µM*	-6%	3.2µM*
Cc1cccc(NC2=C/C(=N/S(=O)(=O)c3cccs3)c3ccccc3C2=O)c1	1%	u	-3%
CCOc1ccccc1N1CCN(C(=O)c2cc(-c3cc(OC)ccc3OC)nc3ccccc23)CC1	0%	x	3%
O=C(c1ccc(-c2nc3ccccc3s2)s1)N1CCOCC1	4.5µM*	u	u
CCN1C(=O)/C(=C/c2ccc(OCc3ccc(C(=O)O)cc3)c(Cl)c2)NC1=S	2%	x	-9%

Source: PubChem BioAssay
